High-throughput results from PubChem BioAssay.
HCV inhibitor: HCV inhibition; Potency, µM (titrated, usually from 41.8 µM), for the others: at the highest dose activity change, negative = inhibition, usual class: inhibitors; 3.4% of 340,000 active; Huh7.5.1 HCVcc-Cre infection, luciferase reporter, 44 h; active = well fitted inhibition curve with a large enough effect; inconclusive = small, poorly fitted or top-dose-only effect, or another doubt; inactive = no such curve, though single readings can be large or run the other way; also: potency is read from the fitted curve at half-maximal effect
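Antiviral activity was scored by luciferase reporter output from cells infected with HCVcc-Cre (~0.5 moi) in presence of compound, 44 h infection period, cells seeded 1,000/well 4 h prior.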
Lassa entry inh: inhibitors of Lassa virus binding or cell entry; Lassa virus pseudotype entry inhibition, cell reporter; Potency, µM (top dose mostly 37.9 µM), inactives show top-dose activity change, negative = inhibition, actives largely listed as inhibitors; 1.2% of 300,000 active; AID 540256; calls by dose curve; tested in HEK293 cells; also: potency is read from the fitted curve at half-maximal effect; nearly all actives have a fitted effect of over 50% in size
HCMV antiviral: human cytomegalovirus inhibition | HFF cells, HCMV-luciferase reporter, 72 h; hits give low values | activity change, negative = inhibition, % at 57.5 µM | 4.5% of 410,000 active; in the data active = activity change below about -60%; inconclusive = no clear call, values can overlap the other calls; inactive = above about -39%
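HFF cells seeded 16 h at 37C, treated with compounds, infected with luciferase-reporter HCMV at MOI 1 PFU/cell; luciferase read at 72 h post infection, normalized to buffer-only and Salinomycin controls.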
FMDV antiviral: blocks foot and mouth disease virus; FMDV antiviral cell-based qHTS; Potency, µM (doses to about 57.9 µM), inactives show top-dose activity change, negative = inhibition, most hits filed as inhibitors; 1.2% of 410,000 active; AID 1159524; calls by dose curve; tested in HEK293T cells; also: read-out not given here; potency is read from the fitted curve at half-maximal effect; nearly all actives have a fitted effect of over 45% in size
Marburg entry inh: Marburg virus entry inhibition; 1.8% of 300,000 active; Marburg virus pseudotyped entry inhibition, cell reporter; AID 540276; Potency, µM (series often up to 37.8 µM), without a hit: at the top dose activity change, negative = inhibition, most hits filed as inhibitors; calls by dose curve; tested in HEK293 cells; also: potency is read from the fitted curve at half-maximal effect
* hit, by the source's call; [ ] = remark or other dose. Most compounds without a hit are left out; they make up all but 7.9% or so of the library. % is scaled to controls: 0 for no effect and ±100 for the full control effect.

For CC(C)=NNc1nc2sc3c(c2c(=O)[nH]1)CC(C)(C)OC3 the results were HCV inhibitor -22%, Lassa entry inh 7.1µM*, HCMV antiviral inconclusive, FMDV antiviral 22% and Marburg entry inh -4%.
Screening COc1ccc(NC(=S)N(CCCN2CCOCC2)Cc2cn(C)c3ccccc23)cc1OC returned HCV inhibitor inconclusive, Lassa entry inh inconclusive, HCMV antiviral -87*, FMDV antiviral 16% and Marburg entry inh inconclusive.
`Cc1nc(-c2ccc(Cl)cc2)sc1CCNC(=O)c1cccs1` gave Lassa entry inh 4%[46.1 µM], HCMV antiviral 24 and FMDV antiviral -14%.
COc1cccc(NC(=O)CN(C)C(=O)c2ccccc2-c2nc3ccccc3s2)c1 was read as HCV inhibitor 0%, Lassa entry inh -19%, HCMV antiviral 2, FMDV antiviral -13% and Marburg entry inh 7.1µM*.
`COC(=O)C/C=C/[C@@H](C)[C@H](OC)c1ccccc1Br` gave Marburg entry inh -11%[14.2 µM].
For CCOc1cc(N2CCOCC2)c(OCC)cc1NC(=O)COc1ncnc2ccccc12 the results were HCV inhibitor inconclusive, Lassa entry inh -18%, HCMV antiviral 51, FMDV antiviral -9% and Marburg entry inh -35%.
For CCC(C)NC(=O)CCC(=O)N1Cc2ccccc2Oc2ncccc21 (centres undefined) the results were Lassa entry inh 3%[46.1 µM], HCMV antiviral 20 and FMDV antiviral -6%.
For CCOc1ccc(C(=O)Nc2cccc([N+](=O)[O-])c2)cc1Br the results were HCV inhibitor 7.1µM*, Lassa entry inh 19%, HCMV antiviral -24, FMDV antiviral 7% and Marburg entry inh inconclusive.
`COc1ccc(NC(=O)C2CCN(c3nc(C)cc(C)n3)CC2)cc1` gave HCV inhibitor -8%, Lassa entry inh -7%, HCMV antiviral 3, FMDV antiviral 2% and Marburg entry inh 0%[46.1 µM].
For Cc1ccc(SCCNC(=O)c2ccc(C)c(S(=O)(=O)Nc3ccccc3C)c2)cc1 the results were HCV inhibitor inconclusive, Lassa entry inh 10µM*, HCMV antiviral -21 and Marburg entry inh 23µM*.
O=[N+]([O-])c1c(NCCCO)cc(Sc2ccc(Cl)cc2)c2nonc12 was read as HCV inhibitor inconclusive, Lassa entry inh inconclusive, HCMV antiviral -18, FMDV antiviral 25µM* and Marburg entry inh 11µM*.
Screening Cn1cc(C(=O)c2ccc(Cl)cc2)cc1-c1nc2ccccc2n1C returned HCV inhibitor 25µM*, Lassa entry inh inconclusive, HCMV antiviral -69*, FMDV antiviral 16µM* and Marburg entry inh inconclusive.
CC(C)Nc1nc(-c2cccnc2)nc(-c2ccc(Cl)cc2)c1C#N was read as HCV inhibitor -10%, Lassa entry inh 12%[46.1 µM], HCMV antiviral inconclusive, FMDV antiviral -12% and Marburg entry inh -11%[46.1 µM].
CC1CC1C(=O)OCc1cc(=O)n2cc(Br)ccc2n1 (centres undefined) was read as HCV inhibitor 12%, Lassa entry inh inconclusive, HCMV antiviral -83*, FMDV antiviral -12% and Marburg entry inh -1%.
For COc1ccc(S(=O)(=O)N2CCN(Cc3nc4ccc(C)cc4o3)CC2)cc1OC the results were Lassa entry inh -2%[46.1 µM], HCMV antiviral -14 and FMDV antiviral -23%.
For Cc1cc2[nH]c(=O)c(=O)[nH]c2cc1S(=O)(=O)Nc1cccc(C(F)(F)F)c1 the results were Lassa entry inh 3%[46.1 µM], HCMV antiviral 11 and FMDV antiviral 4%.
CCC(C)NCCOCCOc1ccccc1-c1ccccc1 (centres undefined) was read as HCV inhibitor 13µM*, Lassa entry inh inconclusive, HCMV antiviral -23, FMDV antiviral -11% and Marburg entry inh inconclusive.
Screening Cc1ccc2nc(N/N=C\c3ccc([N+](=O)[O-])o3)nc(-c3ccccc3)c2c1 returned HCV inhibitor inconclusive, Lassa entry inh inconclusive, HCMV antiviral inconclusive, FMDV antiviral -29% and Marburg entry inh 10µM*.
Screening CC(=O)N1c2ccccc2C(C)(c2ccc(C)cc2)CC1(C)C (centres undefined) returned Lassa entry inh 21%[46.1 µM], HCMV antiviral 1, FMDV antiviral inconclusive and Marburg entry inh -28%[46.1 µM].
`O=c1cc(CSc2nnc(COc3ccccc3)o2)c2ccccc2[nH]1` gave HCV inhibitor 12%, Lassa entry inh 23µM*, HCMV antiviral 2, FMDV antiviral -24% and Marburg entry inh inconclusive.
CC(=O)N1N=C(c2cccc([N+](=O)[O-])c2)OC1c1ccc(Cl)cc1Cl (centres undefined) was read as HCV inhibitor 10µM*, Lassa entry inh -20%, HCMV antiviral 30, FMDV antiviral inconclusive and Marburg entry inh -25%.
For Cc1ccc(NC(=O)c2cccc3c(=O)c4c([nH]c23)CCCC4)c(C)c1 the results were Lassa entry inh 8%[46.1 µM], HCMV antiviral -5, FMDV antiviral -13% and Marburg entry inh inconclusive.
For COc1ccc(OC)c(NC(=O)CSc2nc3ccccc3c(=O)n2CCC(=O)NC2CCCCC2)c1 the results were Lassa entry inh inconclusive, HCMV antiviral 2 and FMDV antiviral -3%.
For CC1(C)N=C(SCC(=O)Nc2ccc(Cl)cc2)C(c2ccc(Cl)cc2)=N1 the results were HCV inhibitor 13µM*, Lassa entry inh -4%, HCMV antiviral -13, FMDV antiviral 22µM* and Marburg entry inh -24%.
For Cc1ccc2c(c1)N(C(=O)N1CCC(C(=O)NCc3ccco3)CC1)CC(C)O2 (centres undefined) the results were Lassa entry inh 17%[46.1 µM], HCMV antiviral -1 and FMDV antiviral -17%.
Screening CC(CNC(=O)c1ccc(Cn2c(SCc3ccccc3)nc3cccnc32)cc1)c1ccccc1 (centres undefined) returned Lassa entry inh 14%[46.1 µM], HCMV antiviral -9 and FMDV antiviral -4%.
CCOC(=O)C1=CN(CCC=C(C)C)C(=O)N(C(C)=O)C1c1ccccc1 (centres undefined) was read as Marburg entry inh 57%[14.2 µM].
CC(=O)c1ccc(N2C(=O)C3C(C2=O)C(C(=O)c2ccc(Cl)cc2)N2CCCC32)cc1 (centres undefined) was read as HCV inhibitor -17%, Lassa entry inh -1%, HCMV antiviral 27, FMDV antiviral inconclusive and Marburg entry inh inconclusive.
Cc1cc(N2CCN(Cc3nc(-c4ccc(F)cc4)oc3C)CC2)cc(C)n1 was read as HCV inhibitor inconclusive, HCMV antiviral inconclusive and FMDV antiviral -24%.
`CCCCCNc1nc2c(-c3ccccc3)nnn2c2ccccc12` gave Lassa entry inh 8%[46.1 µM], HCMV antiviral 28, FMDV antiviral -14% and Marburg entry inh -9%[46.1 µM].
